High-throughput results deposited in PubChem BioAssay by several laboratories.
Shown are actives, neighbours in structure and some others; about 1.5% of the full set was active somewhere.
NALP1 yeast inh: blocks the NALP1 inflammasome reconstituted in yeast; 0.61% of 280,000 active; S. cerevisiae NALP1/ASC/caspase-1 growth, X-gal OD620, 72 h; inhibition, % at 10 µM; AID 2071; in the data active means inhibition mostly above about 24%, no sharp cut-off; inactive means mostly below about 32%
Efflux pump mplx: blocks antifungal efflux pumps in multiplex yeast assay | S. cerevisiae Candida pump triplex, Nile Red efflux | AID 485275 | inhibition, % at 10 µM | 0.44% of 330,000 active;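 active means plate passing quality check with inhibition over a set limit, or well fluorescence over plate mean plus 4 SD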;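 further: Nile Red retained in pooled yeast measured as flow cytometry median fluorescence; 0% = buffer negative control and 100% = Enniatin B positive control; higher means more Nile Red kept so more efflux inhibition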
JMJD2C inh: inhibitors of human GASC-1 (JMJD2C) demethylase; 0.069% of 330,000 active; GST-JMJD2C(1-420) H3K9me3 demethylation, DELFIA europium; inhibition, % at 2.35 µM; AID 2099;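 active means more than half of a compound's replicate wells show inhibition beyond 50%, single wells judged on their own value; inconclusive means some, but no more than half, of replicates pass 50% inhibition; inactive means no replicate passes 50% inhibition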;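 further: signal counts dimethyl H3K9 product captured on neutravidin plate; 0% = median of DMSO wells and 100% = 0.3 times that DMSO median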
Target sequence (Q9H3R0 1-420 limits assumed): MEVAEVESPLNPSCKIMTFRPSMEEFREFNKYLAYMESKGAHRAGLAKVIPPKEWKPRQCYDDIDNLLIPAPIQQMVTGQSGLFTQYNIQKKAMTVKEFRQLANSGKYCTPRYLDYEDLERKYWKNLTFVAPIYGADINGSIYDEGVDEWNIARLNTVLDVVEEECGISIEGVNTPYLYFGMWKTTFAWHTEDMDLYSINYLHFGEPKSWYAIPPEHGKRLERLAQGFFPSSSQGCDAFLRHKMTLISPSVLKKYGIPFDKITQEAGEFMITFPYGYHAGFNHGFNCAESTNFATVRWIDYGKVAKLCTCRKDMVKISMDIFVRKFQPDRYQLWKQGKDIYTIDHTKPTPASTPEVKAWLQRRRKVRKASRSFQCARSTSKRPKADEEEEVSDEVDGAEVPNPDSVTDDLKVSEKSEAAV
HDAC3 inhib: blocks human histone deacetylase 3; recombinant HDAC3, fluorogenic peptide/trypsin coupled, fluorescence; inhibition, % at 8.3 µM; O15379; 0.15% of 320,000 active; AID 2718; in the data active means inhibition above about 26%, passing the limit was not always enough; inconclusive means no clear call, values can overlap the other calls
NLRP3 yeast inh: NALP3 inhibition in yeast; inhibition, % at 10 µM; 0.39% of 330,000 active; AID 2825; Yeast reconstituted NLRP3/ASC/caspase-1, beta-gal luminescence, 24 h;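 active means inhibition of 50% or more; inactive means inhibition below 50%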;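 further: plate controls were induced DMSO wells for no effect and uninduced yeast grown without galactose for full effect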
PolyA inh: inhibitors of polyadenylation in S. cerevisiae; S. cerevisiae SKY197-pL101 polyadenylation reporter, beta-gal luminescence; efflux-impaired pdr1/pdr3 knockout yeast; score 100 = 6 SD above DMSO; activity score, % at 12 µM; 0.02% of 300,000 active; AID 1875;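 active means lowest replicate activity score at least 50, where 100 means six control SD above control mean; inconclusive means lowest score under 50 but half or more replicates reach 50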;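 further: yeast exposed to compound for 9 h at 30 °C; higher score means more reporter readthrough which indicates perturbed polyadenylation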
Numbers without * were called inactive.

CC1CCC(NC(=O)CCCn2sc3ccccc3c2=O)CC1 (centres undefined) was read as NALP1 yeast inh 1, Efflux pump mplx 0, JMJD2C inh -25, HDAC3 inhib -6, NLRP3 yeast inh 11 and PolyA inh 1.
Screening COc1cc(C(=O)NCCOc2ccc(Cl)cc2)ccc1OCc1c(C)noc1C returned Efflux pump mplx 0 and NLRP3 yeast inh 16.
`COc1ccc(C2(C)NC(=O)N(CC(=O)Nc3ccc(C)cc3Br)C2=O)cc1OC` (centres undefined) gave NALP1 yeast inh 21, Efflux pump mplx 0, JMJD2C inh -9, HDAC3 inhib 0, NLRP3 yeast inh -6 and PolyA inh 19.
Screening CC(Oc1ccc(Br)cc1)C(=O)NCC(c1cccs1)N1CCOCC1 (centres undefined) returned Efflux pump mplx 0, JMJD2C inh -3, HDAC3 inhib -5, NLRP3 yeast inh 22 and PolyA inh 18.
`O=C(COC(=O)c1ccncc1)Nc1cc(Cl)c(Cl)cc1Cl` gave NALP1 yeast inh -6, Efflux pump mplx 0.8*, JMJD2C inh 5, HDAC3 inhib -3 and NLRP3 yeast inh 2.
CCOC(=O)c1cc(-c2cccc([N+](=O)[O-])c2)n[nH]1 was read as NALP1 yeast inh 30*, Efflux pump mplx 0, JMJD2C inh -7, HDAC3 inhib -1, NLRP3 yeast inh 23 and PolyA inh -16.
CCN(CC)S(=O)(=O)c1ccc2[nH]cc(C(=O)NCCN3CCCCCC3)c(=O)c2c1 was read as NALP1 yeast inh 32*, Efflux pump mplx 0, JMJD2C inh 7, HDAC3 inhib inconclusive, NLRP3 yeast inh -17 and PolyA inh 1.
`CN1CCN(Cc2nc3ccccc3c(=O)n2Cc2nc(-c3ccc4ccccc4c3)cs2)CC1` gave NALP1 yeast inh 16, Efflux pump mplx 0, JMJD2C inh -3, HDAC3 inhib 7 and PolyA inh -9.
CCOCCCNC(=O)C1CC(=O)N(CCc2ccc(C)cc2)C1 (centres undefined) was read as NALP1 yeast inh 38*, Efflux pump mplx 0, JMJD2C inh 1, HDAC3 inhib 13, NLRP3 yeast inh 4 and PolyA inh 8.
Screening COc1ccc(S(=O)(=O)n2nc(OC(=O)c3ccccc3Br)cc2N)cc1 returned NALP1 yeast inh -25, Efflux pump mplx 0, JMJD2C inh 5, HDAC3 inhib 4, NLRP3 yeast inh 5 and PolyA inh 1.
`CCS(=O)(=O)Nc1ccc2c(c1)N(C(C)=O)c1ccccc1CC2` gave NALP1 yeast inh 28*, Efflux pump mplx 0, JMJD2C inh 4, HDAC3 inhib 0, NLRP3 yeast inh 13 and PolyA inh -1.
`COc1ccc(S(=O)(=O)n2nc(OC(=O)c3ccco3)cc2N)cc1` gave NALP1 yeast inh 6, Efflux pump mplx 0, JMJD2C inh -2, HDAC3 inhib 71*, NLRP3 yeast inh 2 and PolyA inh 6.
For COc1ccc(OC)c(NC(=O)NNC(=O)COc2ccc(-c3ccccc3)cc2)c1 the results were NALP1 yeast inh 16, Efflux pump mplx 0, JMJD2C inh -3, HDAC3 inhib 3, NLRP3 yeast inh 19 and PolyA inh -2.
For O=C(NCc1ccco1)C1CCCN(S(=O)(=O)c2cccc3nsnc23)C1 (centres undefined) the results were NALP1 yeast inh 12, Efflux pump mplx 0, JMJD2C inh -20, HDAC3 inhib 3, NLRP3 yeast inh 3 and PolyA inh -10.
CCOc1ccc(CN2CCN(CC(O)Cn3c4ccccc4c4ccccc43)CC2)cc1 (centres undefined) was read as NALP1 yeast inh 77*, Efflux pump mplx 0, JMJD2C inh 1, HDAC3 inhib 2, NLRP3 yeast inh 39 and PolyA inh -6.
Screening Cc1cc(Br)c2[nH]cc(CCNC(=O)c3ccco3)c2c1 returned NALP1 yeast inh 41*, Efflux pump mplx 1, JMJD2C inh 8, HDAC3 inhib 3, NLRP3 yeast inh 38 and PolyA inh -21.
